From the OligoGym collection come the findings set out here.
Further: reference of the scale not given here.

The target of one test is AMOTL1. Kind of test: pooled miR-30 sensor sort-seq; sequence = guide strand. The conditions noted are these: shRNA.
Regarding TTGTGGGTCTTCTTGAGTGAGG, the sensor-assay potency score (higher = more potent) was -0.72.

With TAGACTTGACCAGACTTTCATA, the sensor-assay potency score (higher = more potent) was -0.788. The same measure, in the same setting: then TTGTCAGTCTGTGTGCTGCTGT, with 0.0814.

The target of the next test is AMPH. The description is as above. The following applies: shRNA.
As for TGATTTGGACTTGCTGTCGGGC, the sensor-assay potency score (higher = more potent) was -0.73.

On to TAATTCATCACATCTTCTGCAG, for which the sensor-assay potency score (higher = more potent) was -0.0381. Still for that read-out and setting: with TTTTACTTTAGAACAATCTGTG the figure was 0.225; with TTGATTGCTGCTAAATATCCTC, -0.275; with TAGAGATTCGACTCTCATCCTT, 0.077. Take TTTACTTTAGAACAATCTGTGA: the sensor-assay potency score (higher = more potent) is -0.223. TTGTGAATAATGAAGTATCCTG displayed a sensor-assay potency score (higher = more potent) of -0.215. Take TTTCCTTATGAAACTTGGCTTC: the sensor-assay potency score (higher = more potent) was -0.107.

In turn, TTTTTTGCACACATGCTCCATT yielded a sensor-assay potency score (higher = more potent) of -0.524.

TCTGCATACACATAGATCCAGG registered a sensor-assay potency score (higher = more potent) of -1.05. Turning to TAACAAAAGTGAACTCTTCAGG, the sensor-assay potency score (higher = more potent) is -0.296. On the same count and under the same terms, with TAAATGAACCACCAGAAGCCGG the figure was -1.23. In turn, TTCTTCGAACTGTTCGTCTTTT had a sensor-assay potency score (higher = more potent) of -0.66. The same measure, in the same setting: with TTGCTGCTAAATATCCTCGGAG the figure was -0.441. In turn, TTCTGGAACAAAGTTGTCCTCA came in with a sensor-assay potency score (higher = more potent) of -0.205. Sequence TTGTCTGTGAAGGTGACCGAGG came in with a sensor-assay potency score (higher = more potent) of -0.658.

Regarding TAGTCCACTAGCTTCCTGCTGC, the sensor-assay potency score (higher = more potent) came out at 0.262. Take TCATAGTCCACTAGCTTCCTGC: the sensor-assay potency score (higher = more potent) was -0.747. Still for that read-out and setting: with TACTTTAGAACAATCTGTGAAG the figure was -0.229; with TTAACATAAAATCCAACTCGTC, -0.669; with TTTTTGATGGAAGTCTTCCCAC, -0.336. Sequence AAACTCTTCAAACACTTTCTGT registered a sensor-assay potency score (higher = more potent) of -0.65.

Turning to TTACTTTAGAACAATCTGTGAA, the sensor-assay potency score (higher = more potent) is -0.181. The same measure, in the same setting: with TAACATAAAATCCAACTCGTCT the figure was -0.296.

A further test deals with AMY2A. The test is described as above. The following applies: shRNA.
With TTTACCATCATTGAAATCCCAT, the sensor-assay potency score (higher = more potent) was -0.145. The same measure, in the same setting: with TTGTACAGCCTAGCATCCCAGA the figure was -1.14; with TACATTGCGGAAAATAACCATG, -1.22. Same read-out and setting: then TTATCCACAAAGACAAGCGCTC, with -0.172; and TTAAAGAAAATGACCAGTCATC, with -0.896; and TTAAGTAAGACATCTTCTCTCC, with 0.353.

A further test addresses ANAPC5. Described as above. The following applies: shRNA.
TTTGATTCTGATCTGCACTGAA came in with a sensor-assay potency score (higher = more potent) of 0.516. Same read-out and setting: then TCACATAACATCCATAACTGGG, with -0.755; and TTTTGATCACATAACATCCATA, with -1.19; and ATAGCTATCGGATCTCTTCTGC, with 0.457.

In turn, TTGAACTGAAAACATCTTGGAC showed a sensor-assay potency score (higher = more potent) of -0.413. With TGTAATACAACCGCTTTCCTAT, the sensor-assay potency score (higher = more potent) was -0.539.

The sequence TTTTTGATCACATAACATCCAT came in with a sensor-assay potency score (higher = more potent) of 0.00973.
